In PubChem BioAssay (NCI) one finds growth inhibition data, which are given here for 9 compounds.

A short description of assay [1]: NCI Yeast Anticancer Drug Screen. Data for the rad50 strain (AID 155).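 Note: 0% = growth of vehicle-only cultures of the same strain.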 The conditions noted are these: S. cerevisiae rad50 strain growth inhibition, active compounds read high. The method in brief: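 Inhibition values express reduced yeast growth in compound-treated cultures relative to vehicle-treated controls.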
Assay [2] is described as follows: NCI Yeast Anticancer Drug Screen. Data for the mec2-1 strain (AID 157). The note with it: S. cerevisiae mec2-1 strain, active compounds read high. Summed up:
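Using mec2-1 yeast: add compound, measure growth, express inhibition versus vehicle-treated cultures.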

The nature of assay [3]: NCI Yeast Anticancer Drug Screen. Data for the sgs1 mgt1 strain (AID 161).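 Note: 0% = growth of cultures given vehicle only.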 The note with it: S. cerevisiae sgs1 mgt1 strain, active compounds read high. Summed up: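 This yeast growth screen uses a strain with defined DNA-repair lesions; compound-treated growth is compared with vehicle-treated growth.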
Assay [4] is described as follows: NCI Yeast Anticancer Drug Screen. Data for the cln2 rad14 strain (AID 165).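 Note: 0% = growth equal to vehicle treated cultures.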 The note with it: S. cerevisiae cln2 rad14 strain, active compounds read high. Summed up:
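Yeast strain cln2 rad14, bearing defects in cell cycle control and DNA repair, serves as the test system; values reflect growth inhibition compared with vehicle.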

Assay [5] in a line: NCI Yeast Anticancer Drug Screen. Data for the bub3 strain (AID 167). The conditions noted are these: S. cerevisiae bub3 mutant strain, active compounds read high. Summed up: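 Steps: expose the mutant yeast strain to compound; grow alongside vehicle-treated cultures; measure growth; express inhibition against the vehicle cultures.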
A short description of assay [6]: NCI Yeast Anticancer Drug Screen. Data for the mlh1 rad18 strain (AID 175). The note with it: S. cerevisiae mlh1 rad18 strain growth inhibition, active compounds read high. The method in brief: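 Steps: expose repair-defective yeast to compound; measure growth; express inhibition against vehicle-treated controls.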
[7] abbreviates: at 5.0 µM (retest, dose inferred, filed as 0.5).
[8] abbreviates: at 50.0 µM (retest, dose inferred, filed as 5.0).

Molecules are shown by their SMILES. The panel holds about 79,000 compounds, 15% with a hit somewhere; the sample as a whole holds those more often. Values without a mark were called inactive. Activity calls are given as the source filed them. Cut-off read from the data, not from the text of the source: active = growth inhibition above about 70%; inactive = the rest.

Regarding `Cc1cc(Cl)nc2ccc(Cc3ccc4nc(Cl)cc(C)c4c3)cc12`, the growth inhibition in assay [1] (setting [7]) was 4%; in assay [1] (setting [8]), 27%; in assay [1] (at 50.0 µM), 15.1%; in assay [2] (setting [7]), 15%; in assay [2] (setting [8]) it was 5%; in assay [2] (at 50.0 µM), 2.45%. In addition, the growth inhibition in assay [3] (setting [7]) is 7%; in assay [3] (setting [8]), 7%; in assay [3] (at 50.0 µM), -19.6%; in assay [4] (setting [7]) it was 3%; in assay [4] (setting [8]), 13%; in assay [4] (at 50.0 µM) it was 15.4%. Besides, the growth inhibition is 8% in assay [5] (setting [7]); 13% in assay [5] (setting [8]); 23.4% in assay [5] (at 50.0 µM); 0% in assay [6] (setting [7]); 12% in assay [6] (setting [8]); 37.8% in assay [6] (at 50.0 µM).

`CC1=CC2OC3CC4OC(=O)/C=C/C=C/C(C(C)O)OCC(=O)C(C)CC(=O)OCC2(CC1)C4(C)C31CO1` (configuration not stated): the growth inhibition in assay [1] (setting [7]) is 28%; in assay [1] (setting [8]), 98% (active); in assay [1] (at 50.0 µM), 90.8% (active); in assay [2] (setting [7]) it was 26%; in assay [2] (setting [8]), 99% (active); in assay [2] (at 50.0 µM), 94% (active). For the same compound, the growth inhibition in assay [3] (setting [7]) is 31%; in assay [3] (setting [8]), 98% (active); in assay [3] (at 50.0 µM), 91.8% (active); in assay [4] (setting [7]), 72% (active); in assay [4] (setting [8]), 99% (active); in assay [4] (at 50.0 µM), 91.3% (active). For the same compound, the growth inhibition in assay [5] (setting [7]) is 60%; in assay [5] (setting [8]), 99% (active); in assay [5] (at 50.0 µM), 91.8% (active); in assay [6] (setting [7]), 65%; in assay [6] (setting [8]), 99% (active); in assay [6] (at 50.0 µM), 91.3% (active).

In the case of `NC(=O)c1cccn1Cc1ccccc1SSc1ccccc1Cn1cccc1C(N)=O`, the growth inhibition in assay [1] (setting [7]) was 32%; in assay [1] (setting [8]), 98% (active); in assay [1] (at 50.0 µM), 89.5% (active); in assay [2] (setting [7]), 31%; in assay [2] (setting [8]), 99% (active); in assay [2] (at 50.0 µM) it was 95.7% (active). Further, the growth inhibition was 47% in assay [3] (setting [7]); 99% (active) in assay [3] (setting [8]); 94.2% (active) in assay [3] (at 50.0 µM); 16% in assay [4] (setting [7]); 98% (active) in assay [4] (setting [8]); 90.9% (active) in assay [4] (at 50.0 µM). In addition, the growth inhibition in assay [5] (setting [7]) is 24%; in assay [5] (setting [8]), 99% (active); in assay [5] (at 50.0 µM) it was 92.8% (active); in assay [6] (setting [7]), 21%; in assay [6] (setting [8]) it was 98% (active); in assay [6] (at 50.0 µM), 94.4% (active).

Regarding `CN(C)Cc1ccc(C(C)(C)C)cc1-c1cc(C(C)(C)C)ccc1CN(C)C`, the growth inhibition is 7% in assay [1] (setting [7]); 3% in assay [1] (setting [8]); 1.6% in assay [1] (at 50.0 µM); 7% in assay [2] (setting [7]); -4% in assay [2] (setting [8]); 1.8% in assay [2] (at 50.0 µM). For the same compound, the growth inhibition in assay [3] (setting [7]) is -10%; in assay [3] (setting [8]), 2%; in assay [3] (at 50.0 µM), -32.4%; in assay [4] (setting [7]), 26%; in assay [4] (setting [8]), -17%; in assay [4] (at 50.0 µM), -40.5%. Moreover, the growth inhibition in assay [5] (setting [7]) was -27%; in assay [5] (setting [8]), -16%; in assay [5] (at 50.0 µM) it was -30.8%; in assay [6] (setting [7]), -6%; in assay [6] (setting [8]) it was -9%; in assay [6] (at 50.0 µM), 11.9%.

For `O=C(Sc1c(-c2ccccc2)c(=O)n(-c2ccccc2)c(=S)n1-c1ccccc1)c1cccs1`, the growth inhibition was 37% in assay [1] (setting [7]); 92% (active) in assay [1] (setting [8]); 72.2% (active) in assay [1] (at 50.0 µM); 39% in assay [2] (setting [7]); 95% (active) in assay [2] (setting [8]); 73.1% (active) in assay [2] (at 50.0 µM). The growth inhibition in assay [3] (setting [7]) was 23%; in assay [3] (setting [8]), 93% (active); in assay [3] (at 50.0 µM), 77.9% (active); in assay [4] (setting [7]), 25%; in assay [4] (setting [8]), 92% (active); in assay [4] (at 50.0 µM), 56%. Further, the growth inhibition was 47% in assay [5] (setting [7]); 95% (active) in assay [5] (setting [8]); 84% (active) in assay [5] (at 50.0 µM); 66% in assay [6] (setting [7]); 95% (active) in assay [6] (setting [8]); 77.6% (active) in assay [6] (at 50.0 µM).

Regarding `O=C1OCC/C1=C1/CCOC1`, the growth inhibition in assay [1] (setting [7]) is 73% (active); in assay [1] (setting [8]), 97% (active); in assay [1] (at 50.0 µM) it was 99.2% (active); in assay [2] (setting [7]), 65%; in assay [2] (setting [8]), 98% (active); in assay [2] (at 50.0 µM), 99.3% (active). For the same compound, the growth inhibition was 82% (active) in assay [3] (setting [7]); 98% (active) in assay [3] (setting [8]); 50.3% in assay [3] (at 50.0 µM); 51% in assay [4] (setting [7]); 97% (active) in assay [4] (setting [8]); 98.8% (active) in assay [4] (at 50.0 µM). Also, the growth inhibition is 61% in assay [5] (setting [7]); 97% (active) in assay [5] (setting [8]); 99.2% (active) in assay [5] (at 50.0 µM); 78% (active) in assay [6] (setting [7]); 97% (active) in assay [6] (setting [8]); 99.5% (active) in assay [6] (at 50.0 µM).

Regarding `CS(=O)(=O)c1ccc(C[N+]23CN4CN(CN(C4)C2)C3)cc1`, the growth inhibition in assay [1] (setting [7]) was -9%; in assay [1] (setting [8]), -2%; in assay [1] (at 50.0 µM), -8.25%; in assay [2] (setting [7]), 0%; in assay [2] (setting [8]), 13%; in assay [2] (at 50.0 µM), 14.7%. In addition, the growth inhibition is -20% in assay [3] (setting [7]); -5% in assay [3] (setting [8]); -0.8% in assay [3] (at 50.0 µM); -8% in assay [4] (setting [7]); -4% in assay [4] (setting [8]); 43.4% in assay [4] (at 50.0 µM). Besides, the growth inhibition is -4% in assay [5] (setting [7]); 6% in assay [5] (setting [8]); -4.75% in assay [5] (at 50.0 µM); -9% in assay [6] (setting [7]); -4% in assay [6] (setting [8]); 1.85% in assay [6] (at 50.0 µM).

For the compound `Clc1cccc(C2SCc3nc4ccccc4n32)c1Cl` (configuration not stated), the growth inhibition in assay [1] (setting [7]) was -2%; in assay [1] (setting [8]), 97% (active); in assay [1] (at 50.0 µM), 98.6% (active); in assay [2] (setting [7]) it was -3%; in assay [2] (setting [8]), 98% (active); in assay [2] (at 50.0 µM), 98.4% (active). The growth inhibition in assay [3] (setting [7]) is 2%; in assay [3] (setting [8]) it was 98% (active); in assay [3] (at 50.0 µM) it was 97.5% (active); in assay [4] (setting [7]), -17%; in assay [4] (setting [8]), 97% (active); in assay [4] (at 50.0 µM), 97.4% (active). The growth inhibition in assay [5] (setting [7]) was 1%; in assay [5] (setting [8]) it was 98% (active); in assay [5] (at 50.0 µM) it was 98.5% (active); in assay [6] (setting [7]), -4%; in assay [6] (setting [8]) it was 98% (active); in assay [6] (at 50.0 µM), 97.1% (active).

Consider `C/C(=N\NC(=S)N1CCCCCC1)c1cccc2cccnc12`, for which the growth inhibition was -3% in assay [1] (setting [7]); 14% in assay [1] (setting [8]); 94.2% (active) in assay [1] (at 50.0 µM); -5% in assay [2] (setting [7]); 44% in assay [2] (setting [8]); 83.9% (active) in assay [2] (at 50.0 µM). Further, the growth inhibition in assay [3] (setting [7]) is 7%; in assay [3] (setting [8]) it was 30%; in assay [3] (at 50.0 µM), 97.6% (active); in assay [4] (setting [7]) it was -19%; in assay [4] (setting [8]) it was 2%; in assay [4] (at 50.0 µM) it was 94.4% (active). For the same compound, the growth inhibition was -4% in assay [5] (setting [7]); 26% in assay [5] (setting [8]); 87.5% (active) in assay [5] (at 50.0 µM); -9% in assay [6] (setting [7]); 22% in assay [6] (setting [8]); 86.2% (active) in assay [6] (at 50.0 µM).
